The values that follow come from PubChem BioAssay.

Results filed as inconclusive are left out. A number with no mark means an inactive call. The source made the active and inactive calls.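 Rule for the calls: active = cell viability at or below a set limit in both duplicate runs, the limit being the all-compound median minus 4 SD (cut at about 23% in these data, passing the limit was not always enough); inconclusive = no clear call, values can overlap the other calls; inactive = the rest.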

The test is described as follows: viability of HCT116 without oncogenic beta-catenin – human colon tumor cells, pilot screen (AID 823).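 Note: 0% = wells killed by 20 µM Hyamine and 100% = untreated DMSO cell wells.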 Conditions: HCT116 beta-catenin knockout viability, CellTiter-Glo, 60 h; at 10 µM; active compounds read low.
`Cc1cc2ncn(CC(O)COC3CCCCC3)c2cc1C` (stereo not given): the viability was 89.9%.

For `CCOC(=O)c1sc(NC(=O)c2ccco2)nc1-c1ccccc1`, the viability is 105%.

For `COc1ccc(S(=O)(=O)N2CCC(C(=O)Nc3cccc(Cl)c3)CC2)cc1OC`, the viability is 75.9%.

As for `Cc1cccc(N(C)c2cc(C)nc3ncnn23)c1`, the viability was 97.3%.

On to `CCOC(=O)C1CCCN(C(=O)Cn2sc3nc(C)cc(C)c3c2=O)C1` (stereo not given), for which the viability is 3.38% (active).

Turning to `CCc1ccc(NC(=O)CSc2nc3c(c(=O)n(C)c(=O)n3C)n2C)cc1`, the viability was 91.8%.

With `COCCNC(=O)c1ccccc1NC(=O)C1COc2ccccc2O1` (stereo not given), the viability is 95.8%.

As to `COc1ccc(S(=O)(=O)Cc2ccc(C(=O)N3CCc4ccccc4C3)o2)cc1`, the viability is 92.7%.

For the compound `CC1Cc2ccccc2N1C(=O)Cn1cnc2ccccc2c1=O` (stereo not given), the viability is 99.4%.

For the compound `Brc1cccc(-c2nc(-c3ccncc3)no2)c1`, the viability was 90.4%.

Consider `COc1ccc(OC)c(NC(=O)NC2(C(F)(F)F)Oc3ccccc3O2)c1`, for which the viability was 54.9%.

For the compound `CC(C)c1ccc(NC(=O)c2cccnc2)cc1`, the viability is 89.4%.

Regarding `Cc1ccc2oc3c(c(=O)c2c1)C(c1cccs1)N(CCCN(C)C)C3=O` (stereo not given), the viability was 97.2%.

Turning to `COc1ccc(CC(=O)N2CC3(C)CC2CC(C)(C)C3)cc1OC` (stereo not given), the viability is 92.7%.

In the case of `COc1ccc(C2C(C(=O)c3ccco3)=C(O)C(=O)N2Cc2cccnc2)cc1OC` (stereo not given), the viability is 102%.

On to `COc1ccc(OCC(=O)OCCN2C(=O)c3ccccc3C2=O)cc1`, for which the viability is 101%.

With `COc1ccc(C2C(C(=O)NCC3CCCO3)c3cc(OC)c(OC)cc3C(=O)N2C)cc1OC` (stereo not given), the viability was 92.4%.

As to `Cc1ccccc1CSc1nnc(-c2ccco2)n1Cc1ccco1`, the viability is 82.6%.

For `Cc1nc(CNS(=O)(=O)c2ccccc2F)cs1`, the viability was 94.1%.

As for `CC1CC(C(O)c2ccccn2)C(=O)C(C(O)c2ccccn2)C1` (stereo not given), the viability is 97.8%.

In the case of `CCCC(c1c(C)n(C)n(-c2ccccc2)c1=O)c1c(C)n(C)n(-c2ccccc2)c1=O`, the viability is 90.2%.

For `CS(=O)(=O)N(Cc1ccc(C(=O)NCc2ccco2)cc1)c1ccccc1`, the viability was 94%.

Turning to `CC(C)Cc1cc(C(=O)Nc2cc(Cl)ccc2Cl)no1`, the viability is 104%.

For the compound `Cc1cc(F)ccc1S(=O)(=O)Nc1c(C)n(C)n(-c2ccccc2)c1=O`, the viability was 114%.

On to `Cc1onc(-c2ccccc2)c1C(=O)Nc1cccc(C#N)c1`, for which the viability was 96.5%.

Regarding `O=C(c1ccccc1)c1ccc(OC(=O)N2CCOCC2)cc1`, the viability is 109%.

In the case of `COC(=O)CN1C(=O)CC(C)(C)Sc2ccccc21`, the viability was 103%.

In the case of `Cc1cc(C)cc(N(CC(=O)NCc2ccco2)S(=O)(=O)c2c(C)noc2C)c1`, the viability is 95.2%.

Take `COc1ccc(C)cc1NC(=O)CSc1nnc(-c2ccc(OC)c(OC)c2)n1N`: the viability was 102%.

Take `Cn1c(=O)oc2cc(S(=O)(=O)N3CCCc4ccccc43)ccc21`: the viability is 18.1% (active).

`CC(C)(C)NC(=O)c1ccc(NC(=O)C2COc3ccccc3O2)cc1` (stereo not given): the viability is 99.3%.

For `CC1CCCC(C)N1c1nnc(N)s1` (stereo not given), the viability was 104%.

Turning to `COc1ccc(-c2cc(N)n(S(=O)(=O)Cc3ccccc3)n2)c(OC)c1`, the viability was 101%.

With `CC1CN(c2ncnc3c2cnn3-c2ccc(Cl)cc2)CC(C)O1` (stereo not given), the viability was 100%.

As for `NS(=O)(=O)c1ccc(CCNC(=O)C2CCCN(S(=O)(=O)c3cccnc3)C2)cc1` (stereo not given), the viability was 108%.

On to `O=C(O)c1ccc(NS(=O)(=O)c2cccc3cccnc23)cc1`, for which the viability was 102%.

With `Cc1ccc(C(=O)Nc2nc3ccccc3n2CCN2CCCC2)cc1`, the viability is 37.4%.

As for `CC(C)c1nnc(NC(=O)CSc2ncn[nH]2)s1`, the viability was 98.3%.

Turning to `Cc1cc(C)c(NC(=O)C(C)(C)C)c(Cl)c1`, the viability is 89.8%.

Turning to `CCOc1ccc(Nc2cc(C)nc3nc(C)nn23)cc1`, the viability was 110%.
